Tau ThT inhib – blocks human tau fibril formation measured by thioflavin T; P10636; recombinant tau K18 P301L, heparin-induced fibrillization, ThT fluorescence; Potency, µM (series often up to 57.4 µM), inactives show at the highest dose activity, negative = inhibition, hits mostly inhibitors; hit rate 2.1% among 270,000; AID 1460; note: potency is the fitted concentration of half-maximal effect; nearly all actives have a fitted effect of over 55% in size
Target sequence (P10636 561-689 P618L limits assumed): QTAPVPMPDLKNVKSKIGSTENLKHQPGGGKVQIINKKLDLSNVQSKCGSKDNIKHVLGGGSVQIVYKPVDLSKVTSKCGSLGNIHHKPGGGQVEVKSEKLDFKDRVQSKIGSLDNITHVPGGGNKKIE
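Tau K18 P301L fragment (15 uM unlabeled plus 0.24 uM Alexa 594-labeled) in 100 mM sodium acetate pH 7 with compound, fibrillization induced by 20 uM heparin for 6 hr at 37 C. Thioflavin T (30 uM) added, fluorescence read after 1 hr (ex 450, em 510 nm).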
Sfp inh – inhibitors of Bacillus subtilis Sfp phosphopantetheinyl transferase; Q9F4F7; Biochemical Sfp PPTase activity, qHTS; Potency, µM, for inactives: largest response in the series, negative = inhibition, actives largely listed as inhibitors; hit rate 3.5% among 310,000; AID 1490;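 note: the enzyme is Sfp with the accession as filed and its product quenches rhodamine fluorescence; potency is the fitted concentration of half-maximal effect; 0% = enzyme reaction without inhibitor and -100% = no enzyme wells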
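Step 1, compound plus 15 nM Sfp-PPTase, 15 min, room temperature. Step 2, add rhodamine-CoA (5 uM) and BHQ-2-YbbR (12.5 uM). Step 3, read 525/598 nm fluorescence at 0 and 30 min.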
Tau fluor cs – counter-screen for tau fibril formation inhibitors; tau K18 P301L (four-repeat tau fragment) Alexa594 fluorescence, heparin fibrillization; Potency, µM (titrated, usually from 57.7 µM), without a hit: top-dose activity change, negative = decrease; hit rate 0.93% among 280,000; note: potency is the fitted concentration of half-maximal effect; nearly all actives have a fitted effect of over 55% in size
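Human K18 P301L tau (15 uM unlabeled plus 0.24 uM Alexa 594-labeled, final) in 100 mM sodium acetate pH 7 was mixed with compound and 20 uM heparin and incubated 6 hr at 37 C.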
Tau FP inhib – blocks human tau fibril formation measured by polarization | K18 P301L tau heparin fibrillization, Alexa594 FP, 6 h | Potency, µM (series often up to 57.7 µM), for inactives: top-dose activity, negative = inhibition, usual class: inhibitors | AID 1468 | hit rate 0.39% among 280,000 | P10636; note: potency is the fitted concentration of half-maximal effect; nearly all actives have a fitted effect of over 55% in size
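Quantitative HTS format: compounds meet 15 uM recombinant K18 P301L tau and Alexa 594-tau tracer in 100 mM sodium acetate pH 7; 20 uM heparin triggers fibrillization at 37 C over 6 hr; FP gives the signal.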
Coupling enz – counter-screen for Giardia aldolase inhibitors: coupling enzyme system; hit rate 0.67% among 290,000; coupling enzyme system counterscreen, AmpLite Red fluorescence; activity change, negative = inhibition, % at 58.2 µM, hits read low; in the data active = activity change below about -30%
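Compounds tested against the coupling enzymes alone at 57.5 uM final; readout was AmpLite Red fluorescence (525/598 nm) after 20 min at RT.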
The depositor's hits bear a star; ? = inconclusive; . = no result given; [ ] = remark or other dose. Only some compounds are listed: those with a hit (about 5.2% of all), similar ones and a draw of the others. Unless noted, calls come from the whole dose curve; as a rule, active = well fitted curve in the direction sought with a large enough effect; inconclusive = small, poorly fitted or top-dose-only effect, or another doubt; inactive = no such curve, though single readings can be large; an effect the other way counts as inactive or inconclusive. Unless noted, % is set by controls: 0 for no effect and ±100 for the full control effect.

SMILES | Tau ThT inhib | Sfp inh | Tau fluor cs | Tau FP inhib | Coupling enz
COc1ccc(-c2nn(C)c3sc(C(=O)Nc4cc(OC)c(OC)c(OC)c4)cc23)cc1OC | ? | . | 2.51µM*[quencher] | ? | .
N#Cc1cccc(CS(=O)(=O)c2nc3ccccc3s2)c1 | ? | -9.5% | -7.4% | ? | 1.2
CC(C)(C)N1C(=O)[C@H]2[C@H]3[C@H](O)[C@H](O)C/C(=N/OC[C@@H](O)COCc4ccco4)[C@@H]3CC[C@@H]2C1=O | -1.6%[11.5 µM] | -2.4% | 0.0%[11.6 µM] | 2.9%[11.6 µM] | 3.2
CCOC(=O)c1c(C)oc2c1c1c(c3ccccc32)OCN(Cc2cccnc2)C1 | 17.8µM* | ? | ? | ? | -56.6*
CN1CCc2c(sc3nc(NN)n(Cc4ccccc4)c(=O)c23)C1 | 15.8µM* | -17.1% | ? | -13.2% | -3.6
Cn1c(=O)c2c(nc(SC3C(=O)CC(C)(C)CC3=O)n2C)n(C)c1=O | -2.9% | 56.2µM* | -3.7% | -6.0% | 0.7
N=C1Sc2ccccc2C2=NCCCN12 | 7.08µM* | . | -17.3% | 14.1µM* | .
Cn1cnnc1Sc1ccc(C(=O)OCC(=O)Nc2cc(Cl)cc(Cl)c2)cc1[N+](=O)[O-] | ? | 7.0% | 12.6µM*[quencher] | -3.7% | 0.1
CC(/C=N/NC(=O)c1cc(-c2ccncc2)nc2ccccc12)=C\c1ccco1 | ? | 22.4µM* | ? | -4.7% | -39.8*
CCOC(=O)/C(C)=N/Nc1nc(-c2ccc(NC(C)=O)cc2)cs1 | . | 28.2µM* | ? | ? | -6.1
O=C(CSc1ccc(-c2ccco2)nn1)N1CCCCC1 | ? | ? | -17.8% | 2.9% | -46.5*
Cc1[nH]n(-c2ccccc2)c(=O)c1/C=N/N1C(=O)c2cccc3cccc(c23)C1=O | 22.4µM* | 15.0% | ? | -9.0% | 3.4
O=C(O)c1ccc(/C=N/Nc2nc3ccccc3[nH]2)cc1 | -15.8% | -9.0% | -14.1% | -4.5% | 6.3
Cc1ccc(C(=O)C(NC(=O)c2ccco2)Nc2sc3c(c2C(N)=O)CCCC3)cc1 (stereo unspecified) | 28.2µM* | 79.4µM* | ? | -12.1% | -4.9
COc1ccc(C(=O)Nc2ccc3nc(SCC(=O)N(C)c4ccccc4)sc3c2)cc1 | -4.0% | . | ? | ? | .
NS(=O)(=O)c1ccc(CCNC(=O)Cn2c(=O)c3cccn3c3ccc(F)cc32)cc1 | 7.0% | . | -3.4% | ? | .
COc1ccc(NC(=O)Cn2c(=O)n(Cc3ccccc3)c(=O)c3oc4ccccc4c32)cc1Cl | ? | . | -27.9% | 28.2µM* | .
CC(NC(=O)NNC(N)=S)(C(F)(F)F)C(F)(F)F | -6.8% | 44.7µM* | -7.3% | 0.5% | 2.9
CCCCN1C2=C(C(=O)CC(C)(C)C2)C(c2ccccc2)C2=C1c1ccccc1C2=O (stereo unspecified) | 14.1µM* | 56.2µM* | -24.1% | ? | -9.1
Cc1nc(N2CCC(C)CC2)c2c(C)c(C(=O)Nc3cccc(C(F)(F)F)c3)sc2n1 | 1.7% | 22.5% | -21.9% | -8.3% | -5.3
CCn1c(=O)c2cc(C(=O)Nc3cccc(C(F)(F)F)c3)sc2c2ccccc21 | -0.7% | . | -8.3% | ? | .
COc1ccc(OC)c(-n2c(-c3cnccn3)n[nH]c2=S)c1 | -3.8% | -20.3% | -10.4% | -2.5% | -13.9
CC(C)c1ccc(OCc2cc(=O)n3c(-c4ccccc4)csc3n2)cc1 | -10.2% | . | -18.5% | -0.2% | .
CC1CCCC2(C1)NC(=S)N(c1ccccc1)N2 (stereo unspecified) | ? | 50.1µM* | -10.1% | -1.7% | 4.9
O=C(CC1SC(=O)N(c2ccccc2)C1=O)Nc1ccc(Cl)cc1 (stereo unspecified) | ? | -18.7% | -19.0% | -3.7% | 1.6
SMILES | Tau ThT inhib | Sfp inh | Tau fluor cs | Tau FP inhib | Coupling enz
C=CCn1c(SCc2nc3ccccc3c(=O)[nH]2)nc2ccccc2c1=O | -7.6% | 50.1µM* | -15.2% | -12.2% | 0.1
O=c1cnnc(N/N=C/c2c[nH]c3ccccc23)[nH]1 | ? | ? | -19.1% | 0.9% | 2.2
O=C1CCC[C@@H]2CC(NCc3ccc(Cl)c(Cl)c3)C[C@@H]3CCN1[C@H]23 (stereo partly specified) | -8.8%[81.4 µM] | -9.4% | -9.5%[81.3 µM] | -0.2%[81.3 µM] | 4.1
Cn1c(=O)c2c(nc(SCC(=O)O)n2Cc2cc3c(cc2Cl)OCO3)n(C)c1=O | -13.2% | 56.2µM* | -9.0% | -9.6% | 13.1
O=C(Nc1ccc(OCC(=O)N2CCOCC2)cc1)Nc1cccc(Cl)c1 | -6.9% | 10.6% | ? | 9.2% | -1.0
COc1ccc(-c2cn[nH]c2-c2ccc(OCC(=O)NN)cc2O)cc1OC | . | 8.2% | . | . | -3.6
O=C1C(N2CCOCC2)=C(n2nnc3ccccc32)C(=O)c2ccccc21 | 12.6µM* | -24.0% | ? | ? | -41.3*
COC(=O)[C@@H]1C[C@H]1[C@@H](NC(=O)Oc1ccc(F)cc1)c1ccccc1 | ? | 9.1% | -15.3% | 2.6% | -0.2
Nc1cccc(-c2cn3ccsc3n2)c1 | -18.1% | . | -14.9% | -14.1% | .
CCOC(=O)NNc1ccc2nonc2c1[N+](=O)[O-] | 12.6µM* | 20µM* | -29.1% | ? | -44.1*
Cc1nc(N2CCN(C(=O)c3ccco3)CC2)c2c3c(sc2n1)CCCC3 | -17.9% | 5.3% | -3.3% | 0.3% | 0.9
O=C(N/N=C/c1ccccn1)c1ccc([N+](=O)[O-])cc1 | ? | -10.3% | -12.1% | -8.2% | -3.6
COc1ccc(NC(=O)CN2C(=O)CSc3ccc(S(=O)(=O)N(C)C)cc32)cc1OC | 1.4% | . | -0.9% | 6.0% | .
CCc1ccc(C(C)NC(=O)c2cc(C)oc2C)cc1 (stereo unspecified) | ? | 15.8µM* | -13.8% | -7.1% | -0.1
CSc1ccc(/C=C/c2nc3ccccc3n2S(=O)(=O)c2ccc(Br)cc2)cc1 | 2.5% | . | 31.6µM*[quencher] | ? | .
CCN(CC)S(=O)(=O)c1cccc(NC(=O)C2SC(=Nc3ccc(C)cc3C)C(C(=O)NCC3CCCO3)=C2N)c1 (stereo unspecified) | -14.4% | 8.2% | 12.6µM*[quencher] | ? | -0.7
CC(C)[C@H](NC(=O)[C@@H](Cc1c[nH]c2ccccc12)NC(=O)[C@H](Cc1ccc(O)cc1)NC(=O)[C@@H](N)CC(=O)O)C(=O)N[C@H](Cc1c[nH]c2ccccc12)C(=O)N[C@H](Cc1c[nH]c2ccccc12)C(=O)N[C@@H](CCCCN)C(N)=O | . | -14.0% | . | . | 4.8
CC1(C)CC(=O)C(CC(=O)Nc2ccc(S(N)(=O)=O)cc2)=C(O)C1 | -9.7% | -1.3% | -6.0% | -0.2% | -1.5
O=C(CCCOc1ccc(Cl)cc1Cl)N1CCc2ccccc2C1 | -14.8% | 17.8µM* | -13.0% | -2.8% | -4.5
O=C1NC(=S)S/C1=C\C=C\c1ccc([N+](=O)[O-])o1 | . | 44.7µM* | -36.1% | -48.0% | -0.8
O=C(Nc1cccc(C(=O)OCc2cc(=O)n3ccsc3n2)c1)c1ccc(F)cc1 | -2.4% | . | -3.6% | ? | .
O=C(CSc1nnc(-c2ccc(Cl)cc2)n1Cc1ccco1)c1cccs1 | ? | 22.4µM* | -19.0% | 12.7% | -0.9
COc1ccccc1NC(=O)Cn1c(=O)n(CC2CCC(C(=O)NCCc3ccccc3)CC2)c(=O)c2ccccc21 (stereo unspecified) | 7.1% | . | -4.6% | 9.9% | .
O=c1c(N=Nc2ccc(O)cc2)c(-c2ccccc2)[nH]n1-c1ccc([N+](=O)[O-])cc1 | ? | 11.1% | ? | -5.8% | 0.1

High-throughput results (PubChem)
